In the library only some 11% were active in any assay of this set; here they are far more common.
AMA1 RON2 block = qHTS for Inhibitors of AMA1-RON; Towards Development of Antimalarial Drug Lead: Primary Screen; 0.2% of 360,000 active; AlphaScreen AMA1-biotinylated RON2 peptide binding; Plasmodium falciparum AMA1 (3D7) - RON2 peptide interaction; Potency, µM (titrated, usually from 58.2 µM), inactives show top-dose activity change, negative = inhibition, actives largely listed as inhibitors;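 also: 0% = vehicle wells and -100% = peptide control; nearly all actives have a fitted effect of over 45% in size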
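AMA1 (3D7) with his tag at 25 nM final met compounds first, then biotinylated RON2 peptide at 25 nM; detection used donor plus acceptor beads, 10 µg/mL apiece, read by AlphaScreen after 30 min at room temperature.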
HCV inhibitor = qHTS Assay for Inhibitors of Hepatitis C Virus (HCV); Huh7.5.1 HCVcc-Cre infection, luciferase reporter, 44 h; Potency, µM (highest dose often 41.8 µM), for inactives: at the top dose activity change, negative = inhibition, hits mostly inhibitors; 3.4% of 340,000 active; AID 651820, 2012
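Infectious HCV cell culture screen: compound-treated cells (1,000/well, pre-plated 4 h) are infected with HCVcc-Cre at roughly 0.5 moi and grown 44 h. Infection is quantified by luciferase signal after 15 min substrate incubation at room temperature.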
AmpC detergent = qHTS Inhibitors of AmpC Beta-Lactamase (assay with detergent); AmpC hydrolysis of nitrocefin, absorbance 480 nm, 0.01% Triton; Potency, µM (titrated, usually from 114 µM), without a hit: at the highest dose activity change, negative = inhibition, most hits filed as inhibitors; 0.041% of 370,000 active;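 also: 0% = no-compound wells and -100% = no-enzyme wells; nearly all actives have a fitted effect of over 25% in size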
Target sequence (P00811 whole entry, looked up): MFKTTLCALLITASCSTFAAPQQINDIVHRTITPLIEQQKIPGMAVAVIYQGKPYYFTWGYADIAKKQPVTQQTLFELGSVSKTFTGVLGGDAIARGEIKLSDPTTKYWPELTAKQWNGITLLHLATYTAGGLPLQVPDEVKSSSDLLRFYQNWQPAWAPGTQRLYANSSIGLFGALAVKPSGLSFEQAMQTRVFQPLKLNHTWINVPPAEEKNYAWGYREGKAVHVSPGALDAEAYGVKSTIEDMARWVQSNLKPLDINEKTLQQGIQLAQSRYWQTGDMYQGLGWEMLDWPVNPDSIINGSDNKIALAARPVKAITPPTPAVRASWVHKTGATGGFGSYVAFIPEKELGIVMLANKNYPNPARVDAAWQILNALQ
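AmpC (5.3 nM in the dispensed reagent) in 20 mM phosphate pH 7.0 with 0.01% (detergent screen) or 0.0001% Triton X-100 was preincubated with compounds for 15 min at room temperature. Nitrocefin was then added from an 800 uM solution, and hydrolysis was followed at 480 nm.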
Pf growth 48h = Primary qHTS for delayed death inhibitors of the malarial parasite plastid, 48 hour incubation; Potency, µM (highest dose often 28.7 µM), for the others: at the highest dose activity change, negative = inhibition, usual class: inhibitors; AID 504832, 2011; 5.9% of 310,000 active; P. falciparum luciferase growth in erythrocytes, 48 h
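Read-out is firefly luciferase luminescence from an integrated reporter in P. falciparum, so falling signal marks reduced parasite growth. Infected erythrocytes were at 2% hematocrit and 0.1% parasitemia (final) in Albumax-supplemented RPMI 1640.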
Pf growth 96h = Primary qHTS for delayed death inhibitors of the malarial parasite plastid, 96 hour incubation; P. falciparum luciferase reporter growth, 96 h; Potency, µM (series often up to 28.7 µM), for inactives: top-dose activity change, negative = inhibition, actives largely listed as inhibitors; 6.9% of 320,000 active
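P. falciparum expressing integrated firefly luciferase grown in erythrocytes (2% hematocrit, 0.05% parasitemia final) with compounds for 96 hours at 37 C, 5% CO2. Growth inhibition read as loss of luminescence after adding luciferase detection reagent.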
AmpC no deterg = qHTS Inhibitors of AmpC Beta-Lactamase (assay without detergent). Potency, µM (top dose mostly 57.1 µM), inactives show at the highest dose activity change, negative = inhibition, hits mostly inhibitors. 0.52% of 330,000 active. P00811. AmpC nitrocefin hydrolysis, absorbance 480 nm, 0.0001% Triton;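 also: plate controls were no compound for no effect and no enzyme for full effect; nearly all actives have a fitted effect of over 20% in size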
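AmpC (5.3 nM in the dispensed reagent) in 20 mM phosphate pH 7.0 with 0.01% (detergent screen) or 0.0001% Triton X-100 was preincubated with compounds for 15 min at room temperature. Nitrocefin was then added from an 800 uM solution, and hydrolysis was followed at 480 nm.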
* = called active by the depositor; ? = inconclusive; . = not tested or not shown; ! = a repeat was not active; [ ] = another dose, or the depositor's remark. Calls follow the shape of the dose curve; as a rule, active = well fitted curve in the direction sought with a large enough effect; inconclusive = small, poorly fitted or top-dose-only effect, or another doubt; inactive = no such curve, though single readings can be large; an effect the other way counts as inactive or inconclusive. Unless noted, % is scaled to controls: 0 for no effect and ±100 for the full control effect; potency is read from the fitted curve at half-maximal effect.

SMILES	AMA1 RON2 block	HCV inhibitor	AmpC detergent	Pf growth 48h	Pf growth 96h	AmpC no deterg
COc1ccc(F)c(CN(C)CC2CCCN(CCc3ccc(F)cc3)C2)c1 (centres undefined)	-13%	?	5%	?	?	41%
Cc1ccc(C)c(NC(=O)C(Sc2nc3ccc(C)cc3[nH]2)c2ccccc2)c1 (centres undefined)	-20%	?	2%	?	?	?
Cc1cccc(C)c1NC(=O)c1ccc([N+](=O)[O-])s1	6%	10µM*	4%	?	0%	-5%
CCc1cccc(CC)c1NC(=O)C1SC(=Nc2ccccc2C)C(c2nc3ccccc3s2)=C1N (centres undefined)	25%	0%	-13%	.	7.4µM*	-46%
COc1ccc(CNC(=O)c2cc3c(=O)n4cccc(C)c4nc3n(CC3CCCO3)c2=N)cc1 (centres undefined)	20%	-16%	-2%	?	5.2µM*	-9%
COC(=O)c1sc2nc(-c3ccccc3)nc(N3CCN(C)CC3)c2c1C	?	-29%	5%	3.7µM*	.	55%
CCOC(=O)CC(=O)CSc1nc(-c2cccnc2)ccc1C#N	-5%	7%	3%	10µM*	.	1%
c1ccc(C2CN3CCSC3=N2)cc1 (centres undefined)	-2%	30%	?	2.7µM*!	1.9µM*!	-10%
CCCCCCSc1cc(-c2nc3cc(C)ccn3c2NC2CCCCC2)ccc1OC	-3%	-19%	-1%	7.4µM*	8.3µM*	5%
CC(=O)Nc1cccc(-c2cn3ccccc3n2)c1	-2%	1%	-3%	82%	13µM*	-12%
O=c1oc2ccccc2c2c1C1O[C@](c3ccsc3)(Cc3ccccc31)O2	.	.	-11%[22.9 µM]	1.7µM*	?	4.5µM*
CCOc1ccccc1NC(=O)Cn1c(=O)n(-c2ccc(F)cc2)c(=O)c2c3c(sc21)CN(C(C)=O)CC3	.	.	23%	.	.	.
CCOC(=O)C1CCCN(C(=O)c2ccc3c(c2)N(Cc2cccc(Cl)c2)C(=O)c2ccccc2S3(=O)=O)C1 (centres undefined)	.	.	0%	.	.	.
CSc1ccc(CCNC(=O)C(C)n2c(C)c3cnn(-c4ccccc4)c(=O)c3c2C)cc1 (centres undefined)	.	.	13%	.	.	.
O=C(CCl)N(c1ccccc1)C1CCS(=O)(=O)C1 (centres undefined)	7%	22µM*	?	12µM*	?	-23%
CCC(=O)N1CCc2cc(Br)cc(S(=O)(=O)N3CCN(c4ccccc4OC)CC3)c21	.	.	5%	.	.	.
C=CCn1c(SCC(=O)c2c(N)n(C3CC3)c(=O)[nH]c2=O)nnc1-c1ccoc1C	8%	10%	-2%	9.3µM*	?	-24%
CCOC(=O)c1c(C)[nH]c(C)c1S(=O)(=O)N1CCC(C(=O)NCc2ccc(N(C)C)cc2)CC1	.	.	3%	.	.	.
Cn1ccc2cc(S(=O)(=O)N3CCCC(C(=O)NCc4ccc(F)cc4)C3)ccc21 (centres undefined)	.	.	-4%	.	.	.
CCc1ccccc1NC(=O)N1CCC(NC(=O)C(Cc2ccc(OC)c(OC)c2)NC(C)=O)CC1 (centres undefined)	5%	16%	?	?	12µM*	0%
CCOc1ccccc1C(=O)N1CCc2cc(OC)c(OC)cc2C1COc1ccc2c(C)cc(=O)oc2c1 (centres undefined)	.	.	-7%	.	.	.
Cc1ccc(NC(=O)CSc2nnc(COc3ccc(Cl)cc3)o2)c(C)c1	.	.	16%	.	.	.
